Test results taken from PubChem BioAssay (NCATS).
Results filed as inconclusive are left out. Active and inactive are the calls of the source. Calls follow the shape of the full dose curve.

What was measured:
[1] = Primary qHTS for inhibitors of SARS-S pseudo-typed particle cell entry (AID 1479145); also: nearly all actives have a fitted effect of over 45% in size
[2] = Primary qHTS for Huh7 cytotoxicity: counterscreen for inhibitors of MERS-S pseudotyped particle cell entry (AID 1479147)
[3] = Primary qHTS for inhibitors of MERS-S pseudo-typed particle cell entry (AID 1479149); also: nearly all actives have a fitted effect of over 60% in size
[4] = Primary qHTS for Vero E6 cytotoxicity: counterscreen for inhibitors of SARS-S pseudo-typed particle cell entry (AID 1479150)
% is scaled to controls: 0 for no effect and ±100 for the full control effect.

COC(=O)/C=C\C(=O)OC
inactive: Potency [1] | Potency [2] | Potency [3] | Potency [4]

Cc1cccc(C)c1NC(=O)CC12CCCN1CCC2
inactive: Potency [1] | Potency [2] | Potency [3] | Potency [4]

CCOC(=O)c1ccc(OCCN2C[C@H](O)[C@@H](O)[C@H](O)[C@H]2CO)cc1
inactive: Potency [1] | Potency [2] | Potency [3] | Potency [4]

Cc1c(Nc2ncccc2C(=O)O)cccc1C(F)(F)F
inactive: Potency [1] | Potency [2] | Potency [3] | Potency [4]

O=C(O)/C=C(\CC(=O)O)C(=O)O
inactive: Potency [1] | Potency [2] | Potency [3] | Potency [4]

O=c1cc[nH]c(=O)[nH]1
inactive: Potency [1] | Potency [2] | Potency [3] | Potency [4]

Nc1ccc(S(=O)(=O)Nc2ccccn2)cc1
inactive: Potency [1] | Potency [2] | Potency [3] | Potency [4]

CO[C@@]1(NC(=O)CSC[C@@H](N)C(=O)O)C(=O)N2C(C(=O)O)=C(CSc3nnnn3C)CS[C@@H]21
inactive: Potency [1] | Potency [2] | Potency [3] | Potency [4]

CCOC(=O)[C@H](CCc1ccccc1)N[C@H]1CCCN2CCC[C@@H](C(=O)O)N2C1=O
inactive: Potency [1] | Potency [2] | Potency [3] | Potency [4]

COc1ccnc(CS(=O)c2nc3ccc(OC(F)F)cc3[nH]2)c1OC (stereo not drawn)
inactive: Potency [1] | Potency [2] | Potency [3] | Potency [4]

Nc1nc(=O)n([C@@H]2CS[C@H](CO)O2)cc1F
inactive: Potency [1] | Potency [2] | Potency [3] | Potency [4]

Nc1ccn(C[C@@H](CO)OCP(=O)(O)O)c(=O)n1
inactive: outcome [1] inactive [at 0.573 µM] | outcome [2] inactive [at 0.573 µM] | outcome [3] inactive [at 0.573 µM] | activity change, negative = cytotoxicity [4] -5.43% [at 0.573 µM]

Nc1nc2ccc(OC(F)(F)F)cc2s1
inactive: Potency [1] | Potency [2] | Potency [3] | Potency [4]

CN1C(=O)OC(C)(C)C1=O
inactive: Potency [1] | Potency [2] | Potency [3] | Potency [4]

C[C@@H]1[C@H](O)[C@@H](C)/C=C/C=C\C=C\C=C\C=C\C=C\C=C\[C@H](O[C@@H]2O[C@H](C)[C@@H](O)[C@H](N)[C@@H]2O)C[C@@H]2O[C@](O)(C[C@@H](O)C[C@@H](O)[C@H](O)CC[C@@H](O)C[C@@H](O)CC(=O)O[C@H]1C)C[C@H](O)[C@H]2C(=O)O (stereo in doubt)
inactive: Potency [1] | Potency [2] | Potency [3] | Potency [4]

CC[N+](CC)(CC)CCOc1cccc(OCC[N+](CC)(CC)CC)c1OCC[N+](CC)(CC)CC
inactive: Potency [1] | Potency [2] | Potency [3] | Potency [4]

Cc1ncc([N+](=O)[O-])n1CC(C)O (stereo not drawn)
inactive: Potency [1] | Potency [2] | Potency [3] | Potency [4]

CC(=O)OCC(=O)[C@@]1(O)CC[C@H]2[C@@H]3CCC4=CC(=O)CC[C@]4(C)[C@H]3C(=O)C[C@@]21C
inactive: Potency [1] | Potency [2] | Potency [3] | Potency [4]

O=C1CC[C@H](C(=O)N2CCCCC2)N1
inactive: Potency [1] | Potency [2] | Potency [3] | Potency [4]

CCO/C([O-])=N/c1c[n+](N2CCOCC2)no1
inactive: Potency [1] | Potency [2] | Potency [3] | Potency [4]

CCOc1ccc(NC(=O)CC(C)O)cc1 (stereo not drawn)
inactive: Potency [1] | Potency [2] | Potency [3] | Potency [4]

CCCN1CCCC[C@H]1C(=O)Nc1c(C)cccc1C
inactive: Potency [1] | Potency [2] | Potency [3] | Potency [4]

O=C(O)c1ccccc1S
inactive: Potency [1] | Potency [2] | Potency [3] | Potency [4]

COC(=O)c1cccnc1
inactive: Potency [1] | Potency [2] | Potency [3] | Potency [4]

CO[C@@]1(NC(=O)Cc2cccs2)C(=O)N2C(C(=O)O)=C(COC(N)=O)CS[C@@H]21
inactive: Potency [1] | Potency [2] | Potency [3] | Potency [4]

Cc1c[nH]c2ccccc12
inactive: Potency [1] | Potency [2] | Potency [3] | Potency [4]

CC(=O)OCC1=C(C(=O)O)N2C(=O)[C@@H](NC(=O)Cc3cccs3)[C@H]2SC1
inactive: Potency [1] | Potency [2] | Potency [3] | Potency [4]

Cc1nnc(SCC2=C(C(=O)O)N3C(=O)[C@@H](NC(=O)Cn4cnnn4)[C@H]3SC2)s1
inactive: Potency [1] | Potency [2] | Potency [3] | Potency [4]

Nc1nc2[nH]cc(CCc3ccc(C(=O)N[C@@H](CCC(=O)O)C(=O)O)cc3)c2c(=O)[nH]1
inactive: Potency [1] | Potency [2] | Potency [3] | Potency [4]

Nc1ccn([C@@H]2CS[C@H](CO)O2)c(=O)n1
inactive: Potency [1] | Potency [2] | Potency [3] | Potency [4]

OC[C@@H](O)[C@@H](O[C@@H]1O[C@H](CO)[C@H](O)[C@H](O)[C@H]1O)[C@H](O)[C@@H](O)CO
inactive: Potency [1] | Potency [2] | Potency [3] | Potency [4]

CC1(C)O[C@@H]2C[C@H]3[C@@H]4CCC5=CC(=O)C=C[C@]5(C)[C@@]4(F)[C@@H](O)C[C@]3(C)[C@]2(C(=O)CO)O1
inactive: Potency [1] | Potency [2] | Potency [3] | Potency [4]
